High-throughput results (PubChem)
D2 ag-1: HTS Assay for Allosteric Agonists of the Human D2 Dopamine Receptor: Primary Screen for Agonists; 340,000 compounds, 0.53% hits; AID 485358, 2010; activation, % at 2 µM; D(2) dopamine receptor (Homo sapiens), P14416; HEK293 T-REx D2 cells, calcium flux agonist mode;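 active = activation over 3 SD above normal in the single-dose calcium agonist read, cut at about 30% in these data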; also: 0% is about no effect
Target sequence (P14416 whole entry, looked up): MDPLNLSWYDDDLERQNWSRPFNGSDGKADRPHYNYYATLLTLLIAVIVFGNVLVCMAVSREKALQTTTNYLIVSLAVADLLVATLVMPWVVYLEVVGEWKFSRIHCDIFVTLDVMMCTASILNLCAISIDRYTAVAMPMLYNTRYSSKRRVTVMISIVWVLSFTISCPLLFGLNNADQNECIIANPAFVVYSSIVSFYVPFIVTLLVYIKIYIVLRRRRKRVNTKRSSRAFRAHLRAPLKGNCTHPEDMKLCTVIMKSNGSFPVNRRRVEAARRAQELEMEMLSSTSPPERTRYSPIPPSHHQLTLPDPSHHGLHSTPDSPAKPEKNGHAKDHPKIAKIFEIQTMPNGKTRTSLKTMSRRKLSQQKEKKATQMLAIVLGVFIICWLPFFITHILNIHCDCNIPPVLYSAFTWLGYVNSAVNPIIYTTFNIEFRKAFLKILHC
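Calcium-flux readout, 1 cycle/sec over 180 s following compound pin transfer, in inducible HEK293 Trex D2 cells (force-coupled); dopamine controls included. Positive calcium responses during this window marked compounds as potential agonists.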
D2 ag-2: Beta-Arrestin HTS for Positive Allosteric Modulators of the Human D2 Dopamine Receptor: Agonists; D(2) dopamine receptor (Homo sapiens), P14416; DiscoveRx PathHunter D2 beta-arrestin, luminescence, 90 min; 100% = 57 uM dopamine signal; activation, % (concentration not given with the values); 360,000 compounds, 0.084% hits; in the data active = activation above about 40%; inconclusive = between about 15% and that limit
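Agonist mode: compounds alone added to overnight-plated D2 PathHunter cells for 90 min at 37 C, with 57 uM final dopamine (EC100) defining full response. Beta-arrestin recruitment detected by chemiluminescent reagent, read after 1 h at ambient temperature.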
D2 PAM-1: HTS Assay for Positive Allosteric Modulators of the Human D2 Dopamine Receptor: Primary Screen for Potentiators. HEK293 T-REx D2, calcium flux, EC20 dopamine potentiation. D(2) dopamine receptor (Homo sapiens), P14416. potentiation, % at 10 µM. 340,000 compounds, 0.34% hits;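 active = potentiation over 3 SD above the plate norm, cut at about 30% in these data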; also: 0% is about no effect
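Potentiation of an EC20 dopamine calcium response measured kinetically over 180 s, after a preceding 180 s compound-only read flagging agonists. Cells: inducible Hek293 Trex D2 line, 4000/well, cultured overnight at 30 C before dye loading.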
D2 antagonist: HTS Assay for Allosteric Antagonists of the Human D2 Dopamine Receptor: Primary Screen for Antagonists | 340,000 compounds, 2% hits | inhibition, % at 10 µM | HEK293 TREx D2 cells, calcium flux, dopamine EC80; in the data active = inhibition above about 30%; inactive = below that, where a call was filed; also: 0% is about no effect
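Compounds are added to dye-loaded, induced HEK293 T-REx cells coupled to calcium release via D2; after a 3 min kinetic read an EC80 dopamine stimulus is given and fluorescence is recorded for 3 more min.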
D2 PAM-2: Beta-Arrestin HTS for Positive Allosteric Modulators of the Human D2 Dopamine Receptor: Potentiators | D(2) dopamine receptor (Homo sapiens), P14416 | DiscoveRx D2 beta-arrestin cells, luminescence, 90 min; 100% = 57 uM dopamine signal | potentiation, % (no concentration beside the values) | 360,000 compounds, 0.23% hits; in the data active = potentiation above about 50%; inconclusive = mostly about 30% to 49%
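D2 cells co-treated with compound plus 50 nM dopamine (EC20) for 90 min at 37 deg C to detect potentiation. Beta-arrestin recruitment was read as enzyme-fragment luminescence after 1 h at ambient temperature. Full response was set by 57 uM dopamine.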
* marks the source's active call; other numbers are inactive results; ? = inconclusive; / = no result shown. Only some compounds are listed: those with a hit (about 2.4% of all), similar ones and a draw of the others.

SMILES	D2 ag-1	D2 ag-2	D2 PAM-1	D2 antagonist	D2 PAM-2
O=C(CN(CCN1CCOCC1)C(=O)Cn1nnc(-c2ccc(F)cc2)n1)NC1CCCCC1	0.7	-4.0	6.0	70.6*	-6.2
COc1cc(OC)c(C2=Nc3ccc(Br)cc3C(c3ccccc3)N2CC(=O)NN)cc1OC (configuration not stated)	0.1	-6.0	-19.0	78.5*	-4.4
COc1cccc(-c2cc(C(=O)N3CCOCC3)no2)c1	-2.2	1.2	-3.1	-0.9	-3.6
COc1ccc(C2C(C(=O)O)CCC(=O)N2c2ccc(OC)cc2)cc1 (configuration not stated)	0.0	-2.1	3.5	17.6	-7.3
O=C(COC(=O)/C=C/c1ccc(Cl)cc1)NC(=O)NCc1ccccc1	0.7	4.6	0.5	44.2*	-11.4
Cc1cccc(C)c1OCc1cc(=O)n2c(-c3ccccc3)csc2n1	0.2	/	/	/	/
Cc1onc(-c2ccccc2)c1C(=O)OCC(=O)Nc1ccc(Cl)cc1	-0.1	3.0	-4.0	37.4*	2.8
O=C(O)COc1ccc(NC(=O)c2ccc3c(c2)C(=O)N(CC2CCCO2)C3=O)cc1 (configuration not stated)	/	-8.1	/	/	-11.3
O=C(Nc1cc(S(=O)(=O)N2CCOCC2)ccc1N1CCCC1)C1CC1	2.1	-3.6	5.4	53.6*	-2.1
O=C(CSC(=S)N1CCCC1)N1CCN(S(=O)(=O)c2ccccc2F)CC1	0.2	0.5	-12.7	-4.0	-2.1
COc1ccc(NS(=O)(=O)c2ccc(C)c(NC(=O)NC3CCCCC3)c2)cc1	-0.9	4.0	-21.1	33.5*	-16.4
Cc1nc(-c2ccccc2)sc1-c1n[nH]c(=S)n1C	0.7	1.8	40.5*	-5.5	-16.7
CCN(Cc1nc2ccccc2c(=O)[nH]1)C(=O)c1cccc(S(=O)(=O)N2CCc3ccccc32)c1	-0.3	0.6	0.1	47.4*	-1.3
COC(=O)C1=C(Cn2cnc3ccccc32)NC(=O)NC1c1cc(C)ccc1C (configuration not stated)	0.8	51.6*	-2.6	-8.8	90.7*
CSc1ccc(CCNC(=O)C2=C(C)C(=O)OC23CCCCC3)cc1	0.1	/	8.5	/	/
CCOC(=O)Cc1ccc(Nc2nc(NCc3cccs3)nc3ccsc23)cc1	/	-0.9	/	/	1.5
Cn1c(-c2ccc(Br)cc2)cnc1NCc1cccnc1	-0.2	-4.8	13.8	42.9*	-29.0
COc1ccc(CNC(=O)Nc2cc(C)ccc2C)cc1	1.4	-4.7	-7.8	5.3	-8.4
CCOC(=O)c1[nH]cnc1C(=O)N1CCN(C(=O)OC(C)(C)C)CC1	0.3	-2.6	-1.3	31.5*	-7.8
COc1ccc(C(=O)NNC(=S)NC(=O)c2ccc(F)cc2)cc1Br	/	7.6	/	/	-9.1
CCc1nc2c(OCc3ccc(Cl)cc3Cl)cccn2c1N(C)C(C)=O	/	8.9	/	/	2.4
COc1cccc(N2CCN(C(=O)C3Cc4ccccc4N3C(C)=O)CC2)c1 (configuration not stated)	2.1	/	1.7	/	/
COc1ccc(/C(N)=N/OC(=O)c2cccc([N+](=O)[O-])c2C)cc1	0.6	3.4	-9.6	-4.7	3.7
COC(=O)CC(NS(=O)(=O)c1cccs1)c1ccc2c(c1)OCO2 (configuration not stated)	-0.2	3.5	2.7	14.5	-6.6
COc1ccc(S(=O)(=O)NCc2cccnc2)cc1Br	0.9	11.2	4.2	-5.2	59.9*
CCC(=O)N1CCc2cc(S(=O)(=O)CCC(=O)NCCc3ccccc3)ccc21	-1.9	-1.5	4.7	1.3	-13.7
CCOC(=O)C1CCN(Cc2cccc(Oc3ccccc3)c2)CC1	/	?	/	/	-22.4
C=CCC(=O)N(CC)CC1CCCN(CCc2cccc(F)c2)C1 (configuration not stated)	0.0	-2.1	-16.9	49.5*	-1.3
Oc1ccc(NCc2ccc(OCc3ccccc3)cc2)cc1	-1.0	40.2*	7.6	-4.8	13.5
